Results: PubChem BioAssay (NCATS)
Inconclusive results are not listed. The source made the active and inactive calls. Calls follow the shape of the dose curve; as a rule, active = well fitted inhibition curve with a large enough effect; inconclusive = small, poorly fitted or top-dose-only effect; inactive = flat fitted curve, though single readings scatter.

Assay: qHTS of Trypanosoma Brucei Inhibitors: LOPAC Validation (AID 624147); as to activity change, negative = inhibition: 0% is about no effect
Conditions: purified enzyme assay, luminescence, 45 min; series mostly up to 57.5 µM; activity change, negative = inhibition: at the top concentration
Excerpt: Members of the Trypanosomatidae family of parasitic protozoans cause a spectrum of diseases throughout the tropical and subtropical world. Sleeping sickness, caused by two subspecies of Trypanosoma brucei, is endemic to areas of sub-Saharan Africa, while Chagas' disease, a manifestation of Trypanosoma cruzi infection, is prevalent throughout Central and South America. In addition, many species of Leishmania are responsible for a range of cutaneous and visceral diseases, causing ulcers, destructive lesions and kalaazar, a lethal infection of the viscera. These diseases cause severe public health and economic burdens on populations that are often already caught in a tragic cycle of poverty, poor nutrition and disease. Collectively, parasites of the trypanosomatid family infect 30 million people worldwide (~500 million live in endemic areas), and account for ~130K deaths annually. Existing treatments have developed little in the past 50 years, and suffer from toxicity, poor efficacy and resistance; the goal of this project is to develop lead drugs that will be suitable for entry into pre-clinical trials.
Glycolysis in axenically cultured T. cruzi, representing the intracellular pathogenic stage, is also essential for these parasites. {Engel, 1987} This project aims to discover and optimize selective inhibitors of the glycolytic enzyme pyruvate kinase (PYK) from Trypanosoma brucei, the parasite that causes sleeping sickness. […] Trypanosomatid PYKs show significant differences from their human counterparts including only 47-50% sequence identity and different allosteric and activation properties.{Callens, 1992} To this end, a qHTS was done against the MLSMR to discover inhibitors.
NIH Molecular Libraries Probe Production Network [MLPCN]
NIH Chemical Genomics Center [NCGC]
PI Name: Malcolm Walkinshaw, University of Edinburgh
2 uL of TbPYK/substrate buffer (columns 1-3, 5-48) are dispensed into Greiner white solid bottom 1536-well assay plates; column 4 receives only TEA buffer as 0x TbPYK controls. Compounds are then transferred via Kalypsys pin tool equipped with 1536-pin array (10 nL slotted pins, V&P Scientific, San Diego, CA). Following addition of compound, 2 uL of ADP (130 uM final concentration, all columns) is added to initiate the reaction. The plates are then incubated at room temperature for 45 minutes. Kinase-Glo Plus reagent is added (3 uL) and plates incubated for 10 minutes, before being transferred to a ViewLux high-throughput CCD imager (PerkinElmer) wherein single end-point measurements of luminescence are acquired using a clear filter. All reagents are diluted in an assay buffer consisting of 50 mM TEA (pH 7.2), 100 mM KCl, 10 mM MgCl2, 0.05% BSA and 0.01% Tween-20.
All screening operations will be performed on a fully integrated robotic system (Kalypsys, San Diego, CA) containing one RX-130 and two RX-90 anthropomorphic robotic arms (Staeubli, Duncan, SC). Library plates will be screened starting from the lowest and proceeding to the highest concentration. Vehicle-only plates, with DMSO being pin-transferred to columns 5-48, will be inserted uniformly at the beginning and the end of each library in order to monitor and record any shifts in the background, which can be affected by reagent dispensers or loss in enzyme activity over time. Screening data will be corrected, normalized, and concentration-effect relationships will be derived by using publicly-available curve fitting algorithms developed in-house (http://ncgc.nih.gov/pub/openhts).
Potency is read from the fitted curve at half-maximal effect.

SMILES	activity change, negative = inhibition	Potency
CC12CC3CC(C)(C1)CC(N)(C3)C2	-6.13% (inactive)	–
CN(Cc1cnc2nc(N)nc(N)c2n1)c1ccc(C(=O)N[C@@H](CCC(=O)O)C(=O)O)cc1	-4.44% (inactive)	–
Cc1cn([C@H]2C[C@H](N=[N+]=[N-])[C@@H](CO)O2)c(=O)[nH]c1=O	-3.57% (inactive)	–
COc1ccc2c(c1)c(CC(=O)O)c(C)n2C(=O)c1ccc(Cl)cc1	-5.27% (inactive)	–
CC(CCc1ccc(O)cc1)NCCc1ccc(O)c(O)c1 (stereo not given)	-11.1% (inactive)	–
Cn1cnc2c1c(=O)[nH]c(=O)n2C	-13.1% (inactive)	–
Cc1cnc(C(=O)NCCc2ccc(S(=O)(=O)NC(=O)NC3CCCCC3)cc2)cn1	-13.6% (inactive)	–
NC12CC3CC(CC(C3)C1)C2	-5% (inactive)	–
CC(C)NCC(O)c1ccc(O)c(O)c1 (stereo not given)	-12.2% (inactive)	–
CN1C(C(=O)Nc2ccccn2)=C(O)c2ccccc2S1(=O)=O	-8.76% (inactive)	–
O=C1N(c2ccccc2)c2ccccc2C1(Cc1ccncc1)Cc1ccncc1	-8.06% (inactive)	–
CN1CCC(=C2c3ccccc3C=Cc3ccccc32)CC1	-3.3% (inactive)	–
CC#C[C@]1(O)CC[C@H]2[C@@H]3CCC4=CC(=O)CCC4=C3[C@@H](c3ccc(N(C)C)cc3)C[C@@]21C	–	21.3 µM (active)
CC(C(=O)O)c1cccc(C(=O)c2ccccc2)c1 (stereo not given)	3.54% (inactive)	–
CCCNCC(O)COc1ccccc1C(=O)CCc1ccccc1 (stereo not given)	-13.5% (inactive)	–
Fc1ccc([C@@H]2CCNC[C@H]2COc2ccc3c(c2)OCO3)cc1	-7.54% (inactive)	–
C[C@H]1c2cccc(O)c2C(O)=C2C(=O)[C@]3(O)C(O)=C(C(N)=O)C(=O)[C@@H](N(C)C)[C@@H]3[C@@H](O)[C@@H]21	-3.87% (inactive)	–
O=C1Cc2cc(CCN3CCN(c4nsc5ccccc45)CC3)c(Cl)cc2N1	-3.4% (inactive)	–
O=c1c(O)c(-c2ccc(O)c(O)c2)oc2cc(O)cc(O)c12	-21.3% (inactive)	–
O=C(C1CCCCC1)N1CC(=O)N2CCc3ccccc3C2C1 (stereo not given)	-5.05% (inactive)	–

SMILES	activity change, negative = inhibition	Potency
CCC1(c2ccccc2)C(=O)NCNC1=O	-10.7% (inactive)	–
CN(C)CCC=C1c2ccccc2C=Cc2ccccc21	-3.37% (inactive)	–
COc1nc(C)nc(Cl)c1NC1=NCCN1	-5.39% (inactive)	–
OCCN1CCN(CCCN2c3ccccc3Sc3ccc(C(F)(F)F)cc32)CC1	-4.19% (inactive)	–
Nc1nc2c(ncn2COC(CO)CO)c(=O)[nH]1	-10.7% (inactive)	–
COC(=O)Nc1nc2ccc(C(=O)c3cccs3)cc2[nH]1	-5.66% (inactive)	–
COc1ccccc1N1CCN(CC(O)COc2cccc3ccccc23)CC1 (stereo not given)	-1.77% (inactive)	–
Clc1ccc2c(c1)C(N1CCNCC1)=Nc1ccccc1O2	-1.96% (inactive)	–
Cc1cc(C(C)(C)C)c(O)c(C)c1CC1=NCCN1	3.22% (inactive)	–
CCCCc1oc2ccccc2c1C(=O)c1cc(I)c(OCCN(CC)CC)c(I)c1	-7.44% (inactive)	–
Cn1c(=O)c2[nH]cnc2n(C)c1=O	2.12% (inactive)	–
Cc1cc(C(C)(C)C)cc(C)c1CC1=NCCN1	-12.4% (inactive)	–
CN1CCC(=C2c3ccccc3CC(=O)c3sccc32)CC1	-7% (inactive)	–
Cc1ccccc1N1C(=O)c2cc(S(N)(=O)=O)c(Cl)cc2NC1C (stereo not given)	-3.09% (inactive)	–
OCCN(CCO)c1nc(N2CCCCC2)c2nc(N(CCO)CCO)nc(N3CCCCC3)c2n1	-2.44% (inactive)	–
NC(CO)C(=O)NNCc1ccc(O)c(O)c1O (stereo not given)	-22.3% (inactive)	–
Nc1ccn([C@H]2CC[C@@H](CO)O2)c(=O)n1	-5.6% (inactive)	–
Nc1c2c(nc3ccccc13)CCCC2	-10.1% (inactive)	–
Clc1ccccc1C(c1ccccc1)(c1ccccc1)n1ccnc1	-6.34% (inactive)	–
CN1C2CCC1CC(OC(=O)C(CO)c1ccccc1)C2 (stereo not given)	–	inactive
